Assay outcomes deposited in PubChem by National Center for Advancing Translational Sciences (NCATS).
In the library only some 10% were active in any assay of this set; here they are far more common.
FLuc inh: Firefly luciferase inhibition profiling of diverse chemical library using quantitative high-throughput screening | Luciferin 4-monooxygenase (Photinus pyralis), P08659 | purified P. pyralis luciferase, luminescence, biochemical | Potency, µM (titrated, usually from 115 µM), usual class: inhibitors | 76,000 compounds, 2.5% hits; note: nearly all actives have a fitted effect of over 65% in size
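Purified P. pyralis luciferase (10nM final) in 50mM Tris acetate pH 7.5, 10mM Mg acetate, 0.01% Tween-20, 0.05% BSA with 10uM D-luciferin and 10uM ATP. Compounds titrated qHTS. Luminescence imaged on CCD.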
NPR1 antag: Natriuretic polypeptide receptor (hNpr1) antagonism - Primary qHTS | Atrial natriuretic peptide receptor 1 (Homo sapiens), P16066 | HEK293 hNpr1 GloSensor cGMP, ANP-stimulated luminescence | Potency, µM (series often up to 46.3 µM), inactives show at the top dose activity change, negative = inhibition, actives largely listed as inhibitors | 76,000 compounds, 1.6% hits; calls by dose curve; note: nearly all actives have a fitted effect of over 60% in size
Target sequence (P16066 whole entry, looked up): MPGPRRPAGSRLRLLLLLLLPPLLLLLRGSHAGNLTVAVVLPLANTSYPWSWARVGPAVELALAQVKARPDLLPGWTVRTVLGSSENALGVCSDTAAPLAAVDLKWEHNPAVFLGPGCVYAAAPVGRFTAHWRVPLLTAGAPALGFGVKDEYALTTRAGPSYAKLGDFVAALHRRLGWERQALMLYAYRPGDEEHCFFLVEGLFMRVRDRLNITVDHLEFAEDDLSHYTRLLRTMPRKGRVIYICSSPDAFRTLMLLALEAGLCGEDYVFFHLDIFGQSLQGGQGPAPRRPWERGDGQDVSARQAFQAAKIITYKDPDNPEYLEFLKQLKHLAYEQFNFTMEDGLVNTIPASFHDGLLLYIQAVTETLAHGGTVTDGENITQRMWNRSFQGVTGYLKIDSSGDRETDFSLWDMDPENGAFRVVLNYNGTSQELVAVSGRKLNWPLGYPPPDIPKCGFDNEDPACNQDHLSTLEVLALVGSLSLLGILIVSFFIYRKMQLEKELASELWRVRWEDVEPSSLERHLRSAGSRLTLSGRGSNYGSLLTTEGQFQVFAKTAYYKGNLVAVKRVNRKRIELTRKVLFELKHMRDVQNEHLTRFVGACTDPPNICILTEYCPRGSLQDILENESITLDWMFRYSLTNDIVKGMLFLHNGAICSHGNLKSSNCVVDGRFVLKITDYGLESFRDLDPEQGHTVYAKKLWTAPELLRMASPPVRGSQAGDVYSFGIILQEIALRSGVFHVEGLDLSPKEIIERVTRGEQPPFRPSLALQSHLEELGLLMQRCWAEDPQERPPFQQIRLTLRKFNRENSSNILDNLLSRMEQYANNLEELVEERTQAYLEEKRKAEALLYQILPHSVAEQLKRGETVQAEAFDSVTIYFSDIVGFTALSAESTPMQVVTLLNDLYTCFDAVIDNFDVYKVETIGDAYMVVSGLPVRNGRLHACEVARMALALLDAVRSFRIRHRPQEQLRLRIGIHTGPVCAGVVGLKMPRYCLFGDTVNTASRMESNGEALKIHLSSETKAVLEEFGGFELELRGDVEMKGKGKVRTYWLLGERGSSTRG
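Compound pre-incubated 30 min at room temperature on GloSensor-loaded HEK293 cells stably carrying hNpr1 and the pGS-40F cGMP biosensor. Stimulation uses hNppA at 0.1 nM final; luminescence is taken at baseline and 20 min post-agonist.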
NIH3T3 tox: Cytotoxic Profiling in NIH 3T3 Cell Line of Diverse Libraries Using Quantitative High-Throughput Screening; NIH 3T3 viability, CellTiter-Glo ATP luminescence, 48-72 h; Potency, µM (highest dose often 96.7 µM), without a hit: top-dose activity change, negative = cytotoxicity, most hits filed as inhibitors; 94,000 compounds, 4.3% hits; note: nearly all actives have a fitted effect of over 55% in size
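Cytotoxicity was measured by CellTiter-Glo ATP luminescence after 48 or 72 h compound exposure at 37 °C. Mouse NIH 3T3 fibroblasts were seeded at 400 cells/well and dosed by 23 nL pin transfer.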
GPT2 inhibitor: Primary qHTS assay for inhibitors of Glutamate pyruvate transaminase 2 (GPT2); Alanine aminotransferase 2 (Homo sapiens), Q8TD30; Recombinant GPT2, coupled pyruvate oxidase/HRP Amplex Red fluorescence; Potency, µM (titrated, usually from 57.7 µM), for inactives: at the highest dose activity change, negative = inhibition, hits mostly inhibitors; 100,000 compounds, 0.25% hits; AID 1671188, 2021; note: nearly all actives have a fitted effect of over 60% in size
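Inhibition is scored from Amplex Red fluorescence generated when pyruvate oxidase and HRP act on pyruvate released by GPT2. Reactions contain 10ng/uL enzyme, 250uM a-KG and 2mM L-alanine and run 30 min at room temperature.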
HEK cytotox: Cytotoxic Profiling in HEK 293 Cell Line of Diverse Libraries Using Quantitative High-Throughput Screening. AID 1345083, 2018. Potency, µM (highest dose often 115 µM), for inactives: top-dose activity change, negative = cytotoxicity, usual class: inhibitors. 94,000 compounds, 6.6% hits. HEK 293 viability, ATP luminescence (CellTiter-Glo), 48-72 h; note: nearly all actives have a fitted effect of over 60% in size
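qHTS cytotoxicity; HEK 293, 250 cells/well; compound pinned; 48 or 72 hr, 37 degree Celsius, 5% CO2, 95% humidity; CellTiter-Glo, 10 min RT; luminescence (ATP).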
* hit, by the source's call; [ ] = dose if it differs, or a comment. Unless noted, calls come from the whole dose curve; as a rule, active = well fitted curve in the direction sought with a large enough effect; inconclusive = small, poorly fitted or top-dose-only effect, or another doubt; inactive = no such curve, though single readings can be large; an effect the other way counts as inactive or inconclusive. % is set by controls: 0 for no effect and ±100 for the full control effect; potency is the fitted concentration of half-maximal effect.

Results for CC(C)C[C@@H]1N[C@H](C(=O)NCc2ccccc2Cl)Cc2c[nH]c3cccc1c23 ?
FLuc inh: inactive; NPR1 antag: -20%[70.6 µM]; NIH3T3 tox: 32µM*; GPT2 inhibitor: -8%[88.5 µM]; HEK cytotox: 28µM*

Results for O=C(NCc1cccc(C(F)(F)F)c1)c1cn2cc(-c3ccccc3)sc2n1 ?
NIH3T3 tox: -26%; GPT2 inhibitor: inconclusive; HEK cytotox: 45µM*

Results for COCCn1ccc2ccc(C(=O)NC3CCCc4c3[nH]c3ccccc43)cc21 (stereo not given) ?
FLuc inh: inactive; NPR1 antag: 1%; NIH3T3 tox: inconclusive; GPT2 inhibitor: -4%; HEK cytotox: inconclusive

What do the screens show for `COCCOC1CCN(C(=O)NCc2ccccc2)CC1`?
FLuc inh: inactive; NPR1 antag: -2%; NIH3T3 tox: inactive; GPT2 inhibitor: 3%; HEK cytotox: 4%

What do the screens show for `O=S(=O)(NC[C@@H]1CCNC[C@H]1O)N1CCCCCC1`?
FLuc inh: inactive; NPR1 antag: 4%; NIH3T3 tox: 1%; GPT2 inhibitor: -1%; HEK cytotox: inactive

What do the screens show for `COc1ccc(NC(=O)CN2C(=O)NC(c3ccc(Cl)cc3)C3=C2COC3=O)c(OC)c1` (stereo not given)?
FLuc inh: inactive; NPR1 antag: -1%; NIH3T3 tox: -28%; GPT2 inhibitor: inactive; HEK cytotox: inconclusive

What do the screens show for `COc1ccc(CN2C[C@@H]3C(=O)N(Cc4ccc5c(c4)OCO5)C(=O)[C@@H]3C2)c(OC)c1`?
FLuc inh: inactive; NPR1 antag: inconclusive; NIH3T3 tox: -22%; GPT2 inhibitor: 4%; HEK cytotox: inconclusive

Results for O=C(Nc1cccc(-c2ccc(N3CCOCC3)nn2)c1)Nc1cc(Cl)ccc1Cl ?
FLuc inh: 1µM*; NPR1 antag: -19%; NIH3T3 tox: -17%; GPT2 inhibitor: inactive; HEK cytotox: -15%

What do the screens show for `Cc1ccccc1Cc1c(C)nc2c(C(=O)NCCc3noc(-c4ccncc4)n3)cnn2c1C`?
FLuc inh: inactive; NPR1 antag: 4%; NIH3T3 tox: inconclusive; GPT2 inhibitor: inactive; HEK cytotox: 45µM*

What do the screens show for `COc1cccc(-c2cc(C(=O)NCc3cccc(C(F)(F)F)c3)c3cnn(C)c3n2)c1`?
NIH3T3 tox: inconclusive; HEK cytotox: 25µM*

Results for CCCOC1CCCN(C(=O)c2ccc3nc(-c4ccc(F)cc4)cn3c2)C1 (stereo not given) ?
FLuc inh: inactive; NPR1 antag: 0%; NIH3T3 tox: -2%; GPT2 inhibitor: 2%; HEK cytotox: 25µM*

Results for COCCNC(=O)c1cc(-c2ccc(F)cc2OC)cc2ncn(C)c12 ?
FLuc inh: inactive; NPR1 antag: -1%[70.6 µM]; NIH3T3 tox: inconclusive; GPT2 inhibitor: 3%[88.5 µM]; HEK cytotox: -7%[172 µM]

Results for COc1ccc(NC(=O)[C@@H]2C[C@H](c3ccc(F)cc3)N(Cc3ccccc3Cl)C2)cn1 ?
FLuc inh: inactive; NPR1 antag: -30%[70.6 µM]; NIH3T3 tox: 22µM*; GPT2 inhibitor: -3%[88.5 µM]; HEK cytotox: 28µM*

What do the screens show for `CCC(C)Oc1ccc(CNC(=O)c2cn(CCN)nn2)cc1` (stereo not given)?
FLuc inh: inactive; NPR1 antag: 3%; NIH3T3 tox: inconclusive; GPT2 inhibitor: 4%; HEK cytotox: 32µM*

How did c1csc(CN2Cc3[nH]cnc3C[C@H]2c2nc(-c3ccncc3)no2)c1 do in these assays?
FLuc inh: inactive; NPR1 antag: -28%[70.6 µM]; NIH3T3 tox: inconclusive; GPT2 inhibitor: inactive; HEK cytotox: inconclusive

What do the screens show for `CCCC(=O)N1CCC(Oc2cnc3c(ccn3-c3cncnc3)c2)CC1`?
FLuc inh: inactive; NPR1 antag: 4%[70.6 µM]; NIH3T3 tox: 10µM*; GPT2 inhibitor: 1%[88.5 µM]; HEK cytotox: inconclusive

How did CCN(CC)C(=O)Cn1cc(C(=O)N2CCCC2c2nc3ccccc3s2)nn1 (stereo not given) do in these assays?
FLuc inh: inactive; NPR1 antag: 3%; NIH3T3 tox: -13%; GPT2 inhibitor: 1%; HEK cytotox: -24%

What do the screens show for `OC(c1cccc(C(F)(F)F)c1)c1nc(Nc2cccnc2)n[nH]1` (stereo not given)?
FLuc inh: inactive; NPR1 antag: -23%[70.6 µM]; NIH3T3 tox: -23%[138 µM]; GPT2 inhibitor: inactive; HEK cytotox: inconclusive

How did CC1=C[C@@H](CNCc2ccccn2)[C@H](C(C)C)C[C@H]1Cc1nnc(-c2ccccc2F)o1 do in these assays?
FLuc inh: inactive; NPR1 antag: -21%[70.6 µM]; NIH3T3 tox: inconclusive; GPT2 inhibitor: -18%[88.5 µM]; HEK cytotox: 22µM*

How did OCC1CN(c2ccncn2)CC12CCN(C1CCSCC1)CC2 (stereo not given) do in these assays?
FLuc inh: inactive; NPR1 antag: 1%; NIH3T3 tox: inconclusive; GPT2 inhibitor: 2%; HEK cytotox: -9%

How did Cc1ccc(-c2nnc(C3CN(C(=O)c4ccsc4)CC34CCOCC4)o2)cc1 (stereo not given) do in these assays?
FLuc inh: inactive; NPR1 antag: 9%; NIH3T3 tox: inactive; GPT2 inhibitor: -9%; HEK cytotox: -13%

How did COc1cccc(-n2cc(CN(C)Cc3cn(-c4ccccc4)nn3)cn2)c1 do in these assays?
FLuc inh: inactive; NPR1 antag: -1%; NIH3T3 tox: inconclusive; GPT2 inhibitor: -6%; HEK cytotox: 32µM*

Results for CC1(C(=O)NC2CCOCC2)CN(Cc2ccccc2)Cc2ccc(Nc3ccccc3)nc21 (stereo not given) ?
FLuc inh: inactive; NPR1 antag: -13%; NIH3T3 tox: 32µM*; GPT2 inhibitor: -17%; HEK cytotox: inconclusive

Results for Cc1nn(-c2ccc(F)cc2)c(Oc2ccccc2F)c1CCC(=O)NCc1ccco1 ?
FLuc inh: inactive; NPR1 antag: -19%; NIH3T3 tox: 35µM*; GPT2 inhibitor: 2%; HEK cytotox: inconclusive

What do the screens show for `COc1cccc(-c2cc3c(=O)n(CCNC(=O)C4CCCCC4)ccn3n2)c1`?
FLuc inh: inconclusive; NPR1 antag: inconclusive; NIH3T3 tox: -24%; GPT2 inhibitor: inactive; HEK cytotox: inconclusive

Results for O=C(CCCc1ccccc1)N1CCN(c2cc(-c3ccccc3)[nH]n2)CC1 ?
FLuc inh: inactive; NPR1 antag: 0%; NIH3T3 tox: inconclusive; GPT2 inhibitor: 0%; HEK cytotox: inconclusive
